This is an account of results in PubChem BioAssay (EPA / NIEHS).

Where “and” joins values, the source holds several entries; their conditions need not be identical. Identical values can stand only once. Records with an inconclusive call do not appear. Where a structure was tested more than once in an assay, its records may differ in their call. Calls of active or inactive are those of the source. How the source made its calls: active means hit-call score of the fitted dose curve at least 0.9, where 1 is the maximum; inconclusive means response in the unintended direction; inactive means score below 0.9.

Cellular tumor antigen p53 (Homo sapiens), sequence (P04637 whole entry, looked up): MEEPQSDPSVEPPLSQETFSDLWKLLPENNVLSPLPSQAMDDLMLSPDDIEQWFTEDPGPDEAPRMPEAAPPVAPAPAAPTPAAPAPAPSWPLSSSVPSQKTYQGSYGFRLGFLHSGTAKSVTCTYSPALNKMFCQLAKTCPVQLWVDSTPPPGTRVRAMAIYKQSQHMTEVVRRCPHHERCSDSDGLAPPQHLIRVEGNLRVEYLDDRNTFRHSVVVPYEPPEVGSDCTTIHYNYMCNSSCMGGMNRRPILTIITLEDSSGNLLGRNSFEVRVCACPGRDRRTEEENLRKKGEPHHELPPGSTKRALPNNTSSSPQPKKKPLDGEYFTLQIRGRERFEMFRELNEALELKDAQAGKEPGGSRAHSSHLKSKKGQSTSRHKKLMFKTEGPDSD

The assay has as its target Cellular tumor antigen p53 (Homo sapiens) (UniProt P04637). The assay is described as follows: TOX21_p53_BLA_p2_ratio: Tox21 HCT-116 p53 Agonism Beta-lactamase Assay, Ratio, Phase 2 (AID 2283592). In short, it runs like this:
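Readout: blue/green (460/530 nm) FRET emission ratio after 2 h CCF4-AM loading at room temperature, excitation 405 nm. HCT116 p53 bla cells, 16 h compound exposure at 37C, 5% CO2; agonist direction fitted against DMSO baseline.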
For orientation: AC50 means the concentration at which the activity in the assay is half-maximal. With `O=c1n(CC2CO2)c(=O)n(CC2CO2)c(=O)n1CC1CO1` (stereo not given), the AC50 was 19.6 µM (active) and 9.81 µM (active) and 20.5 µM (active).
As to `O=C1CCC(N2C(=O)c3ccccc3C2=O)C(=O)N1` (stereo not given), the outcome was inactive.
`Cc1ccc(S(=O)(=O)O)cc1C`: the result was inactive.
On the same count and under the same terms, the value for `C1N2CN3CN1CN(C2)C3` was “inactive”; that for `COC(=O)c1c(Cl)c(Cl)c(C(=O)OC)c(Cl)c1Cl` was “inactive”; that for `CN(C)c1ccc(N=NS(=O)(=O)O)cc1` was “inactive”.
On the same count and under the same terms, as for `CC(C)CC(C)(O)C#CC(C)(O)CC(C)C` (stereo not given), the entry is “inactive”; as for `O=C1OC(=O)C2C3C=CC(C3)C12` (stereo not given), “inactive”; as for `COC(=O)c1ccccc1O`, “inactive”.
Same read-out and setting: as for `O=C(CCCCCCCCc1cccnc1)N1CCC(C=C(c2ccccc2)c2ccccc2)CC1`, the entry is “inactive”; as for `C[C@](N)(Cc1ccc(O)c(O)c1)C(=O)O`, “inactive”.
Turning to `Cn1cnc([N+](=O)[O-])c1Sc1ncnc2nc[nH]c12`, the AC50 is 18.9 µM (active) and 31.3 µM (active).
Take `O=C1CCCCCN1`: the result was inactive.
With `Oc1ccc2c(c1)-c1ccccc1C2`, the outcome was inactive.
The same measure, in the same setting: the value for `CC(C)=CCC/C(C)=C\CO` was “inactive”.
Same read-out and setting: as for `CCC(C)(C)C(=O)O[C@H]1C[C@@H](C)C=C2C=C[C@H](C)[C@H](CC[C@@H]3C[C@@H](O)CC(=O)O3)[C@H]21`, the entry is “inactive”.
Same read-out and setting: as for `Nc1cccc(N)c1`, the entry is “inactive”.
On to `Nc1nc2ncc(CNc3ccc(C(=O)N[C@@H](CCC(=O)O)C(=O)O)cc3)nc2c(=O)[nH]1`, for which the result was inactive.
Still for that read-out and setting: the value for `Cn1c(=O)c2c(ncn2C)n(C)c1=O` was “inactive”.
Take `O=C(OC[C@H]1O[C@@H](OC(=O)c2cc(O)c(O)c(OC(=O)c3cc(O)c(O)c(O)c3)c2)[C@H](OC(=O)c2cc(O)c(O)c(OC(=O)c3cc(O)c(O)c(O)c3)c2)[C@@H](OC(=O)c2cc(O)c(O)c(OC(=O)c3cc(O)c(O)c(O)c3)c2)[C@@H]1OC(=O)c1cc(O)c(O)c(OC(=O)c2cc(O)c(O)c(O)c2)c1)c1cc(O)c(O)c(OC(=O)c2cc(O)c(O)c(O)c2)c1`: the AC50 is 12.9 µM (active) and 6.14 µM (active).
Turning to `Cc1[nH]cnc1C[C@H]1CCc2c(C)c3ccccc3n2C1=O`, the result was inactive.
`CCCCCCc1ccc(O)cc1O`: the AC50 was 53.5 µM (active) and 42.9 µM (active); the outcome was inactive.
On to `CC(=O)OC[C@H]1O[C@@](COC(C)=O)(O[C@H]2O[C@H](COC(C)=O)[C@@H](OC(C)=O)[C@H](OC(C)=O)[C@H]2OC(C)=O)[C@@H](OC(C)=O)[C@@H]1OC(C)=O`, for which the result was inactive.
Turning to `O=P(OC(CCl)CCl)(OC(CCl)CCl)OC(CCl)CCl`, the result was inactive.
Same read-out and setting: the value for `COc1ccc(-n2nc(C(F)F)cc2-c2ccc(S(C)=O)cc2)cc1` (stereo not given) was “inactive”; that for `O=C(O)c1cc(N=Nc2ccc(S(=O)(=O)Nc3ccccn3)cc2)ccc1O` was “inactive”.
For the molecule `CC(C)c1cccc(C(C)C)c1N1C(=O)c2ccc(O)cc2C1=O`, the AC50 is 1.77 µM (active).
Regarding `CC(=O)OCCC(C)C`, the outcome was inactive.
Take `O=C(O)c1cccc(N(Cc2cccnc2)c2ccc(OC(F)F)c(OC(F)F)c2)c1`: the outcome was inactive.
